Measurements reported in the supplement of paper PMC4237247.

The molecules below were run on HeLa (assay: percent cells in G1/S phase; higher = more G1/S content). Conditions: 10 µM; 20 h; hit class: G2/M-phase inhibitor.
Experimental: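 HTS of 79,827 drug-like compounds at 10 uM. HeLa cells in 384-well plates were treated for 20 h, fixed, stained with Vybrant DyeCycle Green and scanned on an Acumen eX3 cytometer to give per-well cell cycle profiles. Only G2/M hits (>=67% G2/M) are listed.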

Structure (SMILES)	percent cells in G1/S phase
COc1ccc(/C=C/c2ccc3cccc(O)c3n2)cc1C	22.4%
COc1cc(NS(=O)(=O)c2ccc(NC(C)=O)cc2)c(OC)cc1Cl	23.2%
COc1ccccc1NC1=CC(=O)CC(c2ccccc2)C1 (centres undefined)	21.6%
COC(=O)Nc1nc2cc(C(=O)c3ccccc3)ccc2[nH]1 [Mebendazole]	22.1%
O=C(O)c1ccccc1SC1CC(=O)N(c2ccc(Br)cc2)C1=O (centres undefined)	17.9%
O=C(CSc1nc2ccc([N+](=O)[O-])cc2s1)c1ccc(Cl)cc1	22.6%
CC(=O)O[C@H]1C(=O)[C@@]2(C)[C@H]([C@H](OC(=O)c3ccccc3)[C@]3(O)C[C@H](OC(=O)[C@H](O)[C@@H](NC(=O)c4ccccc4)c4ccccc4)C(C)=C1C3(C)C)[C@]1(OC(C)=O)CO[C@@H]1C[C@@H]2O [Paclitaxel]	16.5%
CC(=O)Nc1ccc(Nc2nc(-c3c(C)nc4ccccn34)cs2)cc1	14.3%
COC(=O)Nc1nc2cc(Sc3ccccc3)ccc2[nH]1 [Fenbendazole]	26.3%
CCN(CC)CCN1C(=O)C(=O)C(=C(O)c2ccccc2)C1c1ccccc1F (centres undefined)	20.9%
COc1cc(-c2onc3ccc(Cl)cc23)cc(OC)c1OC	15.6%
O=c1[nH]c(/C=C/c2ccccc2)nc2ccccc12	24.1%
COC(=O)Nc1nc2ccc(SC(C)C)cc2[nH]1 [Methiazole]	19.6%
O=c1[nH]c(/C=C/c2ccccc2F)nc2ccccc12	19.2%
